HEK293 cAMP ctrl = qHTS Assay for Agonists of the Thyroid Stimulating Hormone Receptor: Activators of Intracellular cAMP Concentrations in Parental HEK 293 | 73,000 compounds, 2.5% hits | parental HEK293 CNG cAMP sensor, membrane potential fluorescence | Potency, µM (series often up to 57.1 µM), for the others: at the highest dose activation, most hits filed as activators; further: % of control where 0% means no effect; nearly all actives have a fitted effect of over 55% in size
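Parental HEK 293 cells stably expressing a modified CNG channel (no TSHR) report cAMP rise as membrane depolarization. Membrane potential dye with 100 uM RO 20-1724 was loaded for 60 min at room temperature, then compound added for 30 min; fluorescence read at 590 nm.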
TSHR agonist = qHTS Assay for Agonists of the Thyroid Stimulating Hormone Receptor; Potency, µM (highest dose often 57.1 µM), inactives show at the top dose activation, actives largely listed as activators; AID 926, 2007; 73,000 compounds, 0.48% hits; HEK293-CNG-TSHR cells (CNG channel as cAMP sensor), membrane potential dye, cAMP; active means well fitted activation curve with a large enough effect in the main read-out, with a control signal flat, not every such curve was filed as active; inconclusive means small, poorly fitted or top-dose-only effect, or a change in a side signal; inactive means no such curve, though single readings can be large or run the other way; % of control where 0% means no effect;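 further: the control signal comes from parental cells without the receptor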
Target sequence (P16473 whole entry, looked up): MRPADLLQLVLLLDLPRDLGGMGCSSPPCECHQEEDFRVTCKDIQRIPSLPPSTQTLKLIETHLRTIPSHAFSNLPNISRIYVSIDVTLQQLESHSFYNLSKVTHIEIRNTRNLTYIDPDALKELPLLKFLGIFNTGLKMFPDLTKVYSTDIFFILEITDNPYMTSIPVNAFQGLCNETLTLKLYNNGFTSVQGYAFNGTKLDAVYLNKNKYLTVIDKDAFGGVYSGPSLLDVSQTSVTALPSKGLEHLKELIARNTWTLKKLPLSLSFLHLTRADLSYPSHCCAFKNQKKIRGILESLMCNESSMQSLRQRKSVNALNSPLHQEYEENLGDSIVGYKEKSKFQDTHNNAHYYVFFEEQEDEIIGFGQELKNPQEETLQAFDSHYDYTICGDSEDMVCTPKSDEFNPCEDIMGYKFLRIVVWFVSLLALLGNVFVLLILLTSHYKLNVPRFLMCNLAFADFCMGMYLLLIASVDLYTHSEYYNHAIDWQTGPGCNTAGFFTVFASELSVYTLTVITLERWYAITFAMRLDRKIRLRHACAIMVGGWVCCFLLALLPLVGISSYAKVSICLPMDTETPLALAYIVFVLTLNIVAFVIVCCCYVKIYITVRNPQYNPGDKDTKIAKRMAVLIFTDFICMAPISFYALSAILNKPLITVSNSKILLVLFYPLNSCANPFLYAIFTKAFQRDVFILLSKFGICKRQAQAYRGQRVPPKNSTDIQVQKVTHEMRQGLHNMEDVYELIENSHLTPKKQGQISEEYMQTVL
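cAMP rise detected as CNG-channel membrane depolarization by fluorescent dye (emission 590 nm), 30 min after compound, following 60 min dye loading containing 100 uM RO 20-1724 at room temperature. Cells: TSHR/CNG HEK 293, with parental CNG HEK 293 as control.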
IkB signaling = IkB Signaling | ABC-DLBCL IkBa-CBG/CBR dual luciferase ratio, 4 h; response scale: scaled: untreated 0%, proteasome inhibitor 100% | 110,000 compounds, 0.04% hits | Potency, µM (doses to about 57.1 µM), without a hit: at the top dose IkBa stabilization activation; active means well fitted curve in the direction sought with a large enough effect in the signal ratio, not every such curve was filed as active; inconclusive means small, poorly fitted or top-dose-only effect, or a change in a side signal; the % refers to the signal ratio;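 further: the direction sought is a rising ratio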
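In this assay, an IκBα–CBG68 fusion accumulates when IKK-driven degradation is blocked; native CBR normalizes for cell number. OCI-Ly3 cells were treated 4 h with compound and doxycycline, then green and red light read after Chroma-Glo addition.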
CRE-bla Fsk = Cell signaling CRE-BLA (Fsk stim); CHO CRE-bla reporter (cAMP response element driving beta-lactamase), forskolin EC10, beta-lactamase ratio; Potency, µM (top dose mostly 38.2 µM), for the others: at the highest dose activity change, negative = inhibition, actives largely listed as activators; 71,000 compounds, 2.5% hits; AID 662, 2007; active means well fitted activation curve with a large enough effect in the signal ratio, with a control signal flat, not every such curve was filed as active; inconclusive means small, poorly fitted or top-dose-only effect, or effect the other way, or a change in a side signal; the % refers to the signal ratio; further: % of control where 0% means no effect
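Modulation of forskolin-driven signalling is measured in CHO cells carrying a CRE-controlled beta-lactamase reporter. Cells are stimulated with EC10 NKH 477 in the presence of titrated compound for 3 h at 37 °C, then loaded with CCF4 for 2 h at room temperature.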
ERK AVP inh = qHTS Assay for Inhibitors of the ERK Signaling Pathway using a Homogeneous Screening Assay. HEK293-V1b, vasopressin-stimulated pERK AlphaScreen. Potency, µM (highest dose often 57.5 µM), for inactives: at the top dose activity, negative = inhibition, hits mostly inhibitors. 72,000 compounds, 0.99% hits; further: on the % scale 0 is the no-effect control and ±100 the full control effect; nearly all actives have a fitted effect of over 55% in size
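HEK293 cells stably expressing V1b receptor, preincubated 30 min at 37 °C with compound, then stimulated 5 min with 25 nM vasopressin. Phospho-ERK by AlphaScreen SureFire after 5 h RT; normalized to DMSO and vasopressin; AC50 by Hill fit.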
* = called active by the depositor; [ ] = another dose, or the depositor's remark. An excerpt weighted towards active compounds, which were near 3.6% of everything screened. Unless noted, the call rests on the fitted dose curve; in most records, active means well fitted curve in the direction sought with a large enough effect; inconclusive means small, poorly fitted or top-dose-only effect, or another doubt; inactive means no such curve, though single readings can be large; an effect the other way counts as inactive or inconclusive. Potency means the concentration at half of the fitted maximal effect.

How did COC(=O)c1c(-c2ccc(F)cc2)csc1NC(=O)c1ccco1 do in these assays?
HEK293 cAMP ctrl: 4µM*; TSHR agonist: inconclusive; IkB signaling: -2%; CRE-bla Fsk: 0.4µM*; ERK AVP inh: 0%

How did Cc1ccc2c(c1)N(CC(=O)N1CCN(c3nc4ccccc4s3)CC1)C(=O)C(C)O2 (stereo unspecified) do in these assays?
HEK293 cAMP ctrl: 6.3µM*; TSHR agonist: inconclusive; IkB signaling: inconclusive; CRE-bla Fsk: 1%; ERK AVP inh: inconclusive

Results for CCCn1c(NC(=O)c2ccc(C)cc2)nc2ccccc21 ?
HEK293 cAMP ctrl: 25µM*; TSHR agonist: inconclusive; IkB signaling: 0%; CRE-bla Fsk: inconclusive; ERK AVP inh: 1%

How did COc1ccc(-c2nc(-c3cccc(C)c3)no2)cc1OC do in these assays?
HEK293 cAMP ctrl: 17%; IkB signaling: 4%; CRE-bla Fsk: inconclusive; ERK AVP inh: -24%

Results for C/C=C/Cn1c(Br)nc2c1c(=O)[nH]c(=O)n2C ?
HEK293 cAMP ctrl: 1%; TSHR agonist: -1%; IkB signaling: 1%; CRE-bla Fsk: inconclusive; ERK AVP inh: inconclusive

How did CC(C)(C)c1ccc(-c2nc(SCC(=O)Nc3ccccc3F)n3[nH]c(=O)cc3n2)cc1 do in these assays?
IkB signaling: 0%

Results for CCOC(=O)c1c(CN2CCCCC2)n(C)c2cc(Br)c(OC)cc12 ?
HEK293 cAMP ctrl: inconclusive; TSHR agonist: inconclusive; IkB signaling: 0%; CRE-bla Fsk: 10µM*; ERK AVP inh: 20%

Results for Cc1cccc(N2CCN(c3cc(C)nc4nnnn34)CC2C)c1 (stereo unspecified) ?
HEK293 cAMP ctrl: 4%; TSHR agonist: -1%; IkB signaling: 0%; CRE-bla Fsk: 10%; ERK AVP inh: 10%

How did Cc1ccc(C)c(NC(=O)c2cc(S(=O)(=O)NCCc3ccccc3)ccc2F)c1 do in these assays?
IkB signaling: -1%

Results for CCn1c(=O)c(C(=O)NCCCO)c(O)c2ccccc21 ?
HEK293 cAMP ctrl: 8%; TSHR agonist: 7%; IkB signaling: 1%; CRE-bla Fsk: 10µM*; ERK AVP inh: -11%

Results for NC[C@H]1O[C@@H](n2cnc3c(=O)[nH]c(N)nc32)[C@@H](O)[C@@H]1O ?
HEK293 cAMP ctrl: 0%[11.4 µM]; TSHR agonist: 5%[11.4 µM]; IkB signaling: 0%[11.4 µM]; CRE-bla Fsk: 7%[7.6 µM]; ERK AVP inh: -13%[11.5 µM]

What do the screens show for `CSc1ncnc2c1ncn2CC(=O)[C@H]1CC[C@H]2[C@H]3CCC4=CC(=O)CC[C@@]4(C)[C@@H]3CC[C@@]12C`?
HEK293 cAMP ctrl: 1%[11.4 µM]; TSHR agonist: 10%[11.4 µM]; IkB signaling: inconclusive; CRE-bla Fsk: inconclusive; ERK AVP inh: 4µM*

Results for CCCCCCn1c(N(CC)CC)nc2c1c(=O)[nH]c(=O)n2C ?
HEK293 cAMP ctrl: 21%; TSHR agonist: 8%; IkB signaling: 0%; CRE-bla Fsk: 10µM*; ERK AVP inh: inconclusive

How did CCCCCn1c(=NC(=O)c2ccco2)c(C(=O)OCC)cc2c(=O)n3ccccc3nc21 do in these assays?
HEK293 cAMP ctrl: -31%; TSHR agonist: inconclusive; IkB signaling: 11%; CRE-bla Fsk: 10µM*; ERK AVP inh: -14%

Results for Cc1cc(N2CCN(c3ccccc3)CC2)n2c(n1)nc1ccccc12 ?
HEK293 cAMP ctrl: 25µM*; TSHR agonist: inconclusive; IkB signaling: 1%; CRE-bla Fsk: 22%; ERK AVP inh: -6%

How did COC(=O)c1sccc1NC(=O)c1cccnc1 do in these assays?
HEK293 cAMP ctrl: 8%; TSHR agonist: 8%; IkB signaling: 0%; CRE-bla Fsk: 13µM*; ERK AVP inh: -21%

How did CCC(=O)Nc1ccc(-c2nnc(SCC(=O)Nc3nccs3)n2C)cc1 do in these assays?
HEK293 cAMP ctrl: -3%; TSHR agonist: -3%; IkB signaling: 2%; CRE-bla Fsk: -8%; ERK AVP inh: 5%

Results for Brc1ccc2nc(CSc3ncn[nH]3)cn2c1 ?
HEK293 cAMP ctrl: -3%; TSHR agonist: -1%; IkB signaling: 1%; CRE-bla Fsk: -8%; ERK AVP inh: 2%

What do the screens show for `CCCn1c(=O)c2ccccc2n2c(SCc3c(C(=O)OCC)oc4ccccc34)nnc12`?
HEK293 cAMP ctrl: 16µM*; TSHR agonist: inconclusive; IkB signaling: inconclusive; CRE-bla Fsk: 22%; ERK AVP inh: 4%

Results for Cc1nc2ccccc2c(=O)n1/N=C/c1cn(-c2ccccc2)nc1-c1cccs1 ?
HEK293 cAMP ctrl: 23%; TSHR agonist: 24%; IkB signaling: inconclusive; CRE-bla Fsk: 2.5µM*; ERK AVP inh: inconclusive

How did CCCc1cc(C(N)=O)c(NC(=O)c2ccoc2C)s1 do in these assays?
HEK293 cAMP ctrl: -2%; TSHR agonist: -3%; IkB signaling: 1%; CRE-bla Fsk: 10µM*; ERK AVP inh: 21%

Results for COC(=O)[C@@]1(Cc2ccccc2)[C@H]2c3cc(C(=O)N4CCCC4)n(Cc4c(CO)[nH]cc(C)c4=O)c3C[C@H]2CN1C(=O)c1ccccc1 ?
HEK293 cAMP ctrl: 16%; TSHR agonist: 9%; CRE-bla Fsk: -17%; ERK AVP inh: 4%

What do the screens show for `Cn1c(CNC(=O)CSc2n[nH]c(-c3ccccc3Cl)n2)nc2ccccc21`?
IkB signaling: 0%

How did CN(C)C(=O)c1ccc(-c2nc(Nc3ccncc3)c3ccccc3n2)cc1 do in these assays?
HEK293 cAMP ctrl: -11%; TSHR agonist: 3%; IkB signaling: -9%[11.4 µM]; CRE-bla Fsk: 13µM*; ERK AVP inh: -19%

How did COc1ccc(-c2nc(SCC(=O)c3ccc(OC)c(Br)c3)n[nH]2)cc1 do in these assays?
IkB signaling: -2%

How did O=C(Nc1ccc2c(c1)OCO2)c1nn(-c2ccccc2)c(=O)c2ccccc12 do in these assays?
HEK293 cAMP ctrl: 25µM*; TSHR agonist: inconclusive; IkB signaling: inconclusive; CRE-bla Fsk: 13%; ERK AVP inh: -3%

Results for COc1ccc2cc3c(N)c(C(=O)NCc4ccco4)sc3nc2c1 ?
HEK293 cAMP ctrl: -22%; TSHR agonist: -10%; IkB signaling: -1%; CRE-bla Fsk: 13µM*; ERK AVP inh: inconclusive

Results for Cc1ccccc1NCc1cccn1-c1nnc(N2CCOCC2)s1 ?
IkB signaling: -3%

What do the screens show for `CC(=O)NCc1ccc(C(=O)CSc2nnc(-c3ccncc3)n2Cc2ccccc2)o1`?
HEK293 cAMP ctrl: 4%; TSHR agonist: -1%; IkB signaling: 0%; CRE-bla Fsk: 2%; ERK AVP inh: 23%

What do the screens show for `CCOc1ccc(C(=O)Nc2c3c(nn2-c2ccc(F)cc2)CS(=O)C3)cc1` (stereo unspecified)?
HEK293 cAMP ctrl: 15%; TSHR agonist: 10%; IkB signaling: 0%; CRE-bla Fsk: -4%; ERK AVP inh: -1%

What do the screens show for `C=CC(C1=CC(=O)C(OC)=CC1=O)c1ccc(OC)cc1` (stereo unspecified)?
ERK AVP inh: -4%

High-throughput results from PubChem BioAssay.
